# Laboratory results published in PubChem BioAssay AID1814 (Broad Institute, 2009).
# The campaign covered roughly 300,000 compounds. About 22,000 (7.3%) were called active. Inconclusive results (about 2%) are left out. Only a selection was taken, and actives are over-represented in it overall. Values without a mark were called inactive. Cut-off read from the data, not from the text of the source: active = activity score below about -60%; inconclusive = mostly about -28% to -61%; inactive = positive scores.
# Experiment: Activators working through SNCA 5'UTR binding (MLPCN) (AID 1814)
# Conditions: alpha-synuclein 5'UTR reporter, activators screen; stronger effect = lower value; tested at 7.5 µM
row,SMILES,activity score
1,CC(C)(C)c1ccc(C(=O)NNC(=O)Cc2ccccc2)cc1,-84.3% (active)
2,Cc1ccnc(NC(=O)c2ccoc2C)c1,-147% (active)
3,O=C(CSc1ccccc1)Nc1ccc(NC(=O)c2ccco2)cc1,-68.2% (active)
4,CCCCCOc1ccc(CSC2=NCCN2)cc1[N+](=O)[O-],-150% (active)
5,CCN(CC)C(=O)c1sc2nc(-c3ccccc3)ccc2c1N,-178% (active)
6,Cc1ccc2nc(-c3ccc(Br)cc3)cn2c1,63.2%
7,COc1ccc(Cn2c(-c3ccc(Cl)cc3)c[n+]3ccccc23)cc1,-155% (active)
8,COc1ccc(-n2nc(C(=O)NCC(=O)N3CCN(c4ccccc4OC)CC3)c3ccccc3c2=O)c(OC)c1,-64% (active)
9,CCOc1ccc(NC(=O)Nc2cc(C)ccc2OC)cc1,-78.4% (active)
10,CC1CCc2c(sc3nc4n(c(=O)c23)CCS4)C1 (stereo not drawn),-71.6% (active)
11,CCN1/C(=C\c2ccc3ccccc3[n+]2CC)Sc2cc(C)ccc21,-332% (active)
12,COc1cc(/C=C2/C(=O)ON=C2C)ccc1OCc1cccc(F)c1,-149% (active)
13,CCOc1ccccc1NC(=O)Cn1nnc(C(=O)NCc2cccs2)c1N,84.9%
14,COc1ccc(C(C#N)Nc2ccc(C)cc2)cc1 (stereo not drawn),-61.8% (active)
15,CCC(=O)Nc1ccc(-c2ccc(N3CCCCC3)nn2)cc1,-132% (active)
16,CCC(=O)NC(=Nc1nc2ccccc2s1)NC(=O)CC,-101% (active)
17,N#Cc1ccc(C2N=C(c3ccccc3)NO2)cc1 (stereo not drawn),-107% (active)
18,COc1ccc2c(c1)CCc1c(C(=O)N3CCCC3)noc1-2,-103% (active)
19,O=[N+]([O-])/C=C/c1ccc2c(ccn2Cc2ccccc2)c1,84.5%
20,O=C(COc1ccc2oc3c(c2c1)CCCC3)Nc1ccccn1,-131% (active)
21,CCc1ccc(NC(=O)Nc2ccncc2)cc1,-76.8% (active)
22,O=C(Nc1cc(C(F)(F)F)ccc1Cl)c1cc(C2CC2)on1,-77.3% (active)

row,SMILES,activity score
1,CSC(=S)N/N=C/c1c[nH]c2ccccc12,-107% (active)
2,CC(C)COC(=O)c1ccc(NC(=O)C2C3C=CC(C3)C2C(=O)O)cc1 (stereo not drawn),-101% (active)
3,Clc1ccc(Nc2ccc3ccccc3n2)cc1,-61.9% (active)
4,O=C(c1ccc(Cl)cc1)N1N=C(c2ccccn2)CC1(O)C(F)(F)F (stereo not drawn),68.6%
5,C/C(=N\NC(=O)OC(C)(C)C)c1ccc[nH]1,-122% (active)
6,Cc1ccc(-n2nc3cc(Cl)c(NC(=O)c4ccco4)cc3n2)cc1,-179% (active)
7,CCOc1ccc(C(=O)Nc2cccc(SC)c2)cc1,-168% (active)
8,C=CCSc1nnc(NC(=O)c2ccc(NC(C)=O)cc2)s1,-64.4% (active)
9,Cc1ccc(-n2ncc3c2ncn2nc(-c4ccco4)nc32)c(C)c1,-88.8% (active)
10,COc1ccc(OC)c(C2C3=C(N=c4s/c(=C\c5cccc(O)c5)c(=O)n42)c2ccccc2CC3)c1 (stereo not drawn),58.4%
11,O=C(Nc1ccc2nccnc2c1)c1ccco1,-105% (active)
12,CCCCCc1ccc(-c2ccc(OCC)cc2)nc1,79.7%
13,CCOc1ccc(N2C(=O)CC(N(O)c3ccccc3)C2=O)cc1 (stereo not drawn),-65% (active)
14,COc1ccc(OC)c(Nc2nc(-c3ccc(O)c(O)c3)cs2)c1,-158% (active)
15,O=C(Nc1ccc(Oc2ccccc2)cc1)c1ccco1,-119% (active)
16,Cc1n[nH]c(C)c1S(=O)(=O)N1CCCC(C(=O)Nc2ccc(Br)cc2)C1 (stereo not drawn),-116% (active)
17,Cc1cc(=O)n2[nH]c(-c3cccc(Cl)c3)cc2n1,-79% (active)
18,Cc1ccc(Oc2cnn(-c3ccccc3)c(=O)c2Br)cc1,-78.5% (active)
19,Nc1scc(-c2ccncc2)c1Cl,-79.4% (active)
20,COc1ccc(-c2csc(Cc3nc(O)cs3)n2)cc1,-207% (active)
21,Cc1nn2c3cc(N4CCOCC4)ccc3nc2c2ccccc12,-149% (active)
22,CC(C)(C)c1cc(C(=O)N/N=C/c2ccc([N+](=O)[O-])s2)n[nH]1,64%

row,SMILES,activity score
1,Cn1c(-c2ccc(C(=O)c3ccccc3)s2)nc2ccccc21,-73.8% (active)
2,COc1ccc(-n2cnc3cc(NCc4ccco4)ccc32)cc1,-126% (active)
3,CCOc1ccc(N/C=C/C(=O)c2cc(OC)c(OC)c(OC)c2)cc1,-117% (active)
4,Cc1c(C(=O)N2CCCc3ccccc32)oc2ccccc12,-96.2% (active)
5,O=S(=O)(c1ccc(F)cc1)n1ccc(-c2cnc(-c3ccccc3)s2)n1,-138% (active)
6,CC(c1ccccn1)N(C)C(=O)c1ccc2nc(Cc3cccc(Cl)c3)oc2c1 (stereo not drawn),-80.8% (active)
7,COc1ccc2ccccc2c1CNCc1ccccn1,-104% (active)
8,O=C(CSCc1ccccc1)N1CCc2ccccc21,-92.8% (active)
9,Oc1ccccc1-c1cc(-c2ccc(Cl)cc2)n[nH]1,-126% (active)
10,Nc1nonc1-c1noc(-c2ccc(Br)o2)n1,-80.6% (active)
11,CC(=NCc1ccco1)c1c(C(F)(F)F)[nH]n(-c2nc3ccccc3s2)c1=O,-117% (active)
12,COc1cc(CN2CCC(C(N)=O)CC2)ccc1OCc1ccccc1,-111% (active)
13,Cn1ccc(NC(=O)Nc2ccc(Cl)cc2)n1,-80.2% (active)
14,COc1cccc(C(=O)Nc2ccc(N3CCN(C(=O)c4ccco4)CC3)cc2)c1,-184% (active)
15,Fc1ccc(/C=N/Nc2nc(-c3cccnc3)nc3ccccc23)cc1,-70.9% (active)
16,c1ccc(Nc2nc(-c3ccncc3)cs2)nc1,-108% (active)
17,Cc1ccc(-c2nc3ccccc3[nH]2)cc1N,-122% (active)
18,O=C(Nc1ncc([N+](=O)[O-])s1)C1COc2ccccc2O1 (stereo not drawn),-93.3% (active)
19,COc1ccc2oc(-c3cccc(NC(=O)CSc4ccc(Cl)cc4)c3)nc2c1,-97.9% (active)
20,COc1ccc(C(=O)/C=C/c2cccnc2)c(OC)c1,-81.3% (active)
21,CCOc1ccc(Nc2oc(Cc3ccccc3)nc2C#N)cc1,-109% (active)
22,COc1ccc(Cc2n[nH]c(=S)n2NC(=O)Nc2ccc(C)cc2)cc1,-75.9% (active)

row,SMILES,activity score
1,COc1ccc(C(=O)O/N=C(\N)c2ccccn2)cc1[N+](=O)[O-],-177% (active)
2,CCOC(=O)c1c(C)nc(-c2ccccc2)nc1NC(=O)C(C)C,-83.8% (active)
3,Cc1cccc(OC(=O)c2sc3ncn(C)c(=O)c3c2C)c1,-210% (active)
4,O=C1CCCc2c1[nH]c1ccc(Br)cc21,89%
5,COc1ccc(C(=O)CCc2ccccc2O)c(OC)c1,-128% (active)
6,O=C(Nc1ccc2c(c1)OCCO2)c1ccoc1,-84.8% (active)
7,O=C(Nc1cccc([N+](=O)[O-])c1)c1ccc2c(c1)OCO2,-99.5% (active)
8,O=C(Nc1ccccc1)c1cc2ccccc2[nH]1,-180% (active)
9,Cc1ccc(Nc2nc(N)nc(CSc3nnc(C)s3)n2)cc1,-63.8% (active)
10,COc1ccc(Nc2cc(C)nc(-n3nc(C)cc3C)n2)cc1,92.8%
11,c1ccc(CCc2nc(-c3ccncc3)no2)cc1,-99% (active)
12,Clc1ccc(-c2nnc(SCc3nc4ccccc4s3)o2)cc1,-162% (active)
13,Cc1ccc2nc(-c3ccc(NC(=O)CN(C)S(=O)(=O)c4ccccc4)cc3)sc2c1,-67.2% (active)
14,CCOc1ccc(/C=N/NC(N)=S)cc1,-63.3% (active)
15,CCN1CCN(c2ccc([N+](=O)[O-])cc2C(=O)c2ccc(Cl)cc2)CC1,-107% (active)
16,COc1ccc2nc(Nc3nc(-c4cc5ccccc5oc4=O)cs3)sc2c1,-131% (active)
17,Cc1ccnc(NC(=O)c2ccc(NC(=O)c3ccco3)cc2)c1,-164% (active)
18,CCc1noc(C)c1C(=O)Nc1nc2ccc(OC)cc2s1,-85% (active)
19,CC(=O)Nc1ccc(NC(=O)COc2ccc(S(=O)(=O)NC(C)c3ccccc3)cc2)cc1 (stereo not drawn),-147% (active)
20,Cc1csc(NC(=O)c2ccc(C)s2)n1,-174% (active)
21,COc1cc2ccccc2cc1C(=O)Nc1ccccc1C,-118% (active)
22,C(=N\Nc1ccc2ccccc2n1)/c1ccc2c(c1)OCO2,88.2%

row,SMILES,activity score
1,O=C(c1ccccc1)c1ccc(OC(=O)N2CCCC2)cc1,-65.8% (active)
2,O=C(/C=C/c1cnc2ccccc2n1)NC1CCCCCC1,-94.3% (active)
3,Cc1cccc(CSc2ccc(-c3cccs3)nn2)c1,-110% (active)
4,CC(=O)Nc1ccc(C(=O)/C=C/c2ccc[nH]2)cc1,-142% (active)
5,COc1ccc(/C=N/Nc2ncnc3sc4c(c23)CCCC4)cc1O,-197% (active)
6,CCCc1ccc(-c2csc(NC(=O)Cc3cccs3)n2)cc1,-66.4% (active)
7,Cn1c(=O)n(C)c2cc(C(=O)Nc3ccc4c(c3)OCO4)ccc21,-191% (active)
8,S=C(NCCc1ccccc1)N1CCCCC1,-106% (active)
9,Clc1ccc(N/N=C/c2cccs2)nn1,-131% (active)
10,O=C(NCCCn1ccnc1)c1cc(-c2ccccc2)on1,-632% (active)
11,O=C(N/N=C/c1cc2c(cc1Br)OCO2)C1COc2ccccc2O1 (stereo not drawn),-96.1% (active)
12,Cn1c(CCCOc2ccc(Cl)cc2Cl)n[nH]c1=S,-63.6% (active)
13,CCCCC(=O)Nc1nc(C)c(-c2csc(Nc3ccc(Cl)cc3)n2)s1,-62.8% (active)
14,Clc1ccccc1SCc1nc2ccccc2[nH]1,-90.6% (active)
15,Cc1cccc(N=Nc2c(C)[nH]n(-c3ccccc3)c2=O)c1,-126% (active)
16,CC(Cc1cccs1)NC(=O)NC1CCCCC1 (stereo not drawn),-95.9% (active)
17,CN(C)c1ccc(-c2nnc(-c3cccnc3)o2)cc1,-195% (active)
18,O=C(/C=C/c1ccc([N+](=O)[O-])o1)NNC(=O)c1ccc(F)cc1,-94.3% (active)
19,Cc1ccc(-c2nc(C#N)c(NCCCn3ccnc3)o2)cc1,-87% (active)
20,CCS(=O)(=O)n1nc(-c2ccccc2)nc1SCc1ccccc1,-118% (active)
